# From PubChem BioAssay
# A selection: hits, their analogues and other compounds. The true share with any hit is near 2.2%.
# MEKK2mut PB1 HTS = signal of MEK5 binding to mutant human MEKK2 PB1 domain | bead flow cytometry, Alexa488-MEK5 binding to MEKK2 mutant | percent response, % at 10 µM | actives 0.35% (n = 290,000) | AID 1530; in the data active = percent response above about 24%, passing the limit was not always enough
# MEKK3 PB1 HTS = raises or lowers MEK5 binding to the human MEKK3 PB1 domain; Q99759; bead-based flow cytometry, Alexa488-MEK5 binding to MEKK3; actives lie on both sides; 0 = blocked by unlabeled MEK5, 100 = vehicle; binding response (% of control), % at 10 µM; actives 1.4% (n = 290,000); AID 1529;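 active = binding response more than 3 SD above or below the average of its plate-row segment, actives on both sides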;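 note: Alexa488 bead fluorescence after subtracting the streptavidin-only scavenger bead signal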
# Target sequence (Q99759 whole entry, looked up, the tested form may be a part): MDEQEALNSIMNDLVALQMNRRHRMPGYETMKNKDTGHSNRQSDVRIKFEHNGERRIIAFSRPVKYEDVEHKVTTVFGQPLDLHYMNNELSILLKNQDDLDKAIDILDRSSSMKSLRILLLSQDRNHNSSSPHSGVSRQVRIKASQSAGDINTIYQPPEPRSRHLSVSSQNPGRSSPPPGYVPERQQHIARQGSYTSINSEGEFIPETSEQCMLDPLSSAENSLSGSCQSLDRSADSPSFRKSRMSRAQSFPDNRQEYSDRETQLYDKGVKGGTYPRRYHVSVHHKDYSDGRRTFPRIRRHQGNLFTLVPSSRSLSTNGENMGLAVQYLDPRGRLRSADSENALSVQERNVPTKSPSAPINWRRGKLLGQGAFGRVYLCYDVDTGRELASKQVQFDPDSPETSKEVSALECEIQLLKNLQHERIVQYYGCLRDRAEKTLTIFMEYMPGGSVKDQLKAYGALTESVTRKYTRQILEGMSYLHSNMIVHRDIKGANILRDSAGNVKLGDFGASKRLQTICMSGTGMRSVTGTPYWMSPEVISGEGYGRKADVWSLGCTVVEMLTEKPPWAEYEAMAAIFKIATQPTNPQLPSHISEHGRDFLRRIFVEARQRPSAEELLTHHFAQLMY
# VLA-4 inh = inhibition in a human VLA-4 binding assay; P13612; VLA-4 expressing cells, ligand binding flow cytometry; inhibition, % (about 7 µM as worked out from the volumes in the protocol); actives 0.2% (n = 330,000); AID 2557; in the data active = inhibition above about 50%
# MEKK2wt PB1 HTS = raises or lowers MEK5 binding to wildtype human MEKK2 PB1 domain; Q9Y2U5; bead flow cytometry, Alexa488-MEK5 binding to MEKK2 WT; actives lie on both sides; binding response (% of control), % at 10 µM; actives 1.1% (n = 290,000); in the data active = binding response below about 67% or above about 130%
# VLA-4 mod pick = confirmation of allosteric modulators of human VLA-4 integrin | actives 2% (n = 1,300) | shares compounds with VLA-4 inh | inhibition, % at 6.7 µM | U937 cells, HUTS-21 LIBS mAb binding, flow cytometry; LDV ligand present at threefold Kd | AID 2813; in the data active = inhibition above about 40%;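 note: 0% = ligand without compound and 100% = no ligand background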
# * marks the source's active call; other numbers are inactive results; . = no result given; ! = repeats disagree.
SMILES,MEKK2mut PB1 HTS,MEKK3 PB1 HTS,VLA-4 inh,MEKK2wt PB1 HTS,VLA-4 mod pick
Nc1ncc2[nH]cnc2n1,.,.,53*!,.,2
COc1ccc(CCN)cc1OC,8,103,-7,104,.
O=C1CN(O)C(c2ccccc2Cl)=c2cc(Br)ccc2=N1,5,105,10,102,.
Cc1cc(OCC(=O)NCc2ccc(S(N)(=O)=O)cc2)c2c3c(c(=O)oc2c1)CCC3,1,103,53*,104,-7
O=C(Cn1cc(C(=O)c2ccccc2F)c2ccccc21)NCc1ccco1,5,103,0,101,.
CN1C2CCC1CC(OC(=O)c1ccc(Cl)cc1)C2 (stereo not drawn),-1,105,11,111,-1
COc1ccc2c3c1OC1[C@H](O)CCC4[C@@H](C2)N(C)CC[C@]314 (stereo partly drawn),.,.,-7,.,.
C[N+]1(C)C2CCC1CC(OC(=O)c1ccccc1)C2 (stereo not drawn),-6,65,4,65,-3
COC(=O)C[C@]1(C(=O)OC)CN(C#N)N(c2ccc(Cl)cc2)C12c1ccccc1-c1ccccc12,2,92,57*,93,32
O=C1CN=C(c2ccc(Br)cc2)c2c(sc3c2CCCC3)N1CCN1CCCCC1,2,125,55*,121,12
CC(=O)O[C@H]1CC[C@@]2(C)C(=CC(=O)C3C2CC[C@@]2(C)C3C[C@H](OC(C)=O)[C@@H]2OC(C)=O)C1 (stereo partly drawn),.,.,-4,.,.
O=C(Nc1ccc(Cl)cc1)OC1CN2CCC1CC2 (stereo not drawn),-8,86,-3,93,.
C[C@]12CCC3C(CC[C@H]4C[C@H](O)CC[C@]34C)C1CCC2=O (stereo partly drawn),.,.,0,.,.
Cc1ccc(-c2cc(-c3ccc(C)cc3)[n+](-c3ccccc3)c(-c3ccc(C)cc3)c2)cc1,.,.,54*,.,3
CCOc1ccc(C(=O)OC2CC3CCC(C2)N3C)cc1 (stereo not drawn),6,108,-6,94,3
COC(=O)C1=C(c2ccccc2OCc2ccccc2)C[C@@H]2CC[C@H]1N2C(=O)NCc1cccc(C(F)(F)F)c1,.,.,-5,.,.
C=C1C(O)[C@@H]2O[C@]3(CC[C@H](/C=C/C(C)[C@@H]4CC(C)=CC5(O[C@H](C[C@@](C)(O)C(=O)O)CCC5O)O4)O3)CC[C@H]2O[C@@H]1C(O)CC(C)[C@H]1OC2(CCCCO2)CCC1C (stereo partly drawn),.,.,36,.,.
COC(=O)C1=C(c2cccc(OCc3ccccc3)c2)C[C@@H]2CC[C@H]1N2C(=O)NCc1ccc2[nH]ccc2c1,.,.,20,.,.
NCCc1c[nH]c2ccc(F)cc12,3,98,-1,102,.
CCC(=O)c1ccc(OCC(=O)N2CCN(CC(=O)Nc3ccccc3C(F)(F)F)CC2)cc1,.,.,9,.,.
Cc1ncc2n1-c1ccc(Cl)cc1C(c1ccccc1F)=NC2,.,.,29,.,.
CCCCCCN1CCN(c2ccc(Cl)cc2)CC1,-9,81,7,89,.
CCOC(=O)[C@@H]1[C@H]2COc3ccc(Br)cc3[C@H]2N2C(=O)N(c3cccc(C)c3)C(=O)[C@]12C,.,.,9,.,.
CCCCOP(=O)(CN1CCOCC1)OCCCC,9,107,91*,108,-4
N=c1sccn1Cc1ccccc1F,3,100,-18,102,.
COC(=O)C1=C(c2ccc(C(C)=O)cc2)C[C@@H]2CC[C@H]1N2C,.,.,0,.,.
